Screening data as filed in PubChem.
Only some compounds are listed: those with a hit (about 3.5% of all), similar ones and a draw of the others.
TEAD-YAP block – TEAD-YAP interaction inhibition. HEK-TIYL cells, TEAD-Gal4/YAP UAS-luciferase luminescence. hit rate 1.4% among 640,000. inhibition, % at 9.12 µM. AID 1259422; in the data active means inhibition above about 32%;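 further: 0% = median of test compound wells and 100% = reference inhibitor wells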
MITF primary – human MITF inhibition, primary screen; O75030; AlphaScreen MITF homodimerization, bead proximity signal; inhibition, % at 2.6 µM; hit rate 0.91% among 650,000; AID 1259374; in the data active means inhibition above about 50%;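 further: 0% = vehicle wells with protein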
Target sequence (O75030 whole entry, looked up): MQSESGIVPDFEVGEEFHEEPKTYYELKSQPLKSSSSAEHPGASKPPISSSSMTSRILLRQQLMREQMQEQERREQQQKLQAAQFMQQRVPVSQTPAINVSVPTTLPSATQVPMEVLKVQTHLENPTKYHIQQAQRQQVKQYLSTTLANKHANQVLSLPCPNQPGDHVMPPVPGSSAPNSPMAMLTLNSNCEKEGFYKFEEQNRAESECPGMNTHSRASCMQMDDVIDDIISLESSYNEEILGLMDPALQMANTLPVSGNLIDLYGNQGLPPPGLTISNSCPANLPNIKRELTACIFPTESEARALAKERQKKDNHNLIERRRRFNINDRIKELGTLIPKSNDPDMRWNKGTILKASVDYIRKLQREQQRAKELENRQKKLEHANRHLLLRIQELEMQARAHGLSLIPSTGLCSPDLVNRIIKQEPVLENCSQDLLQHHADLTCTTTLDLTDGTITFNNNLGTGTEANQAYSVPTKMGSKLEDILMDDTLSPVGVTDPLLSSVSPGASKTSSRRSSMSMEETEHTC
FBW7 activator – activators of human E3 ligase FBW7; AID 1259310; normalized activity (activation), % at 26.1 µM; hit rate 0.13% among 650,000; Q969H0; AlphaScreen FBW7–phospho-cyclin E peptide binding, activator screen; in the data active means normalized activity above about 1.9%;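 further: purified mutant Fbw7 with reduced substrate affinity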
GPR151 activ – activates the human receptor GPR151 | PathHunter beta-arrestin GPR151 cells, luminescence | activation, % at 11.2 µM | hit rate 1% among 650,000 | AID 1508602; in the data active means activation above about 4.9%;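 further: 0% = median of compound wells and 100% = cells with positive control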
GPR151 confirm – human GPR151 activation, confirmation screen; 6,700 tested, under 10 active; activation, % at 11.2 µM; AID 1508609; shares compounds with GPR151 activ; GPR151 PathHunter beta-arrestin cells, luminescence, 90 min; % of EA-reagent control over plate median;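 active means mean percent activation across replicates above the confirmation screen cutoff of 4.91%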
GPR119 counter – GPR119 activation, counter-screen for GPR151 activators. activation, % at 11.2 µM. hit rate 0.3% among 6,700. GPR119 PathHunter beta-arrestin cells, luminescence, 90 min; 0 = compound-well median, 100 = enzyme-acceptor control. shares compounds with GPR151 activ;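 active means mean percent activation in the counterscreen above 29.09%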;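 further: counterscreen on off-target GPR119 to flag nonselective hits from the GPR151 activator screen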
* hit, by the source's call; x = no result given.

SMILES | TEAD-YAP block | MITF primary | FBW7 activator | GPR151 activ | GPR151 confirm | GPR119 counter
CC(c1ccccc1)N1C(=O)C2C(C(=O)Nc3ccc(Cl)cc3)C3C=CC2(O3)C1C(=O)NC1CCCCC1 (centres undefined) | 4.3 | -1.3 | -0.2 | 5.2* | -0.2 | 0.7
Cc1cc(NC(=O)c2cccs2)cc(C)c1OCC(=O)N1CCOCC1 | -15.8 | -11.4 | 0.0 | 5.2* | 0.4 | -2.4
COc1ccc(CCNc2cc(C)nc(Nc3ccc4ncccc4c3)n2)cc1 | 47.1* | 6.9 | -0.1 | 7.0* | 1.3 | 20.0
CCOC(=O)C(=CNc1cc(C)nn1-c1ccccc1)C(=O)OCC | -0.4 | 0.5 | -0.1 | 6.6* | -1.4 | -9.8
Cn1c(SCCOc2ccc(C(C)(C)C)cc2)nc2ccccc21 | -3.8 | 7.6 | -0.1 | -0.1 | x | x
CCSc1nnc(NC(=O)C23CC4CC(CC(C4)C2)C3)s1 | -34.2 | 9.3 | 0.0 | -1.5 | x | x
CC1CCCC(NCc2c(C(=O)O)n(Cc3ccccc3Cl)c3ccccc23)C1C (centres undefined) | 2.3 | -5.9 | -0.1 | -1.0 | x | x
CCCCNc1nc(SCC(=O)c2ccccc2)nc2ccccc12 | 2.5 | 0.3 | -0.1 | -1.6 | x | x
CC(C)N1C(=O)C2C3CC(=O)C(c4ccccc43)C2C1=O (centres undefined) | 6.0 | -0.4 | 0.0 | 1.7 | x | x
O=C(CN1C(=O)[C@@H]2CCCN2C(=O)c2ccccc21)Nc1ccccc1F | 8.4 | 3.9 | -0.1 | -0.5 | x | x
CCC(=O)Nc1ccc(NC(=O)CSc2nc3c(c(=O)n(C)c(=O)n3C)n2C)cc1 | 14.3 | 15.0 | 0.4 | 15.0* | 2.2 | 10.0
CC(C)(C)n1nc(-c2ccccc2)c2c(N)ncnc21 | x | x | x | 5.2* | 0.1 | -0.9
COc1cc(C(=O)N2CCN(Cc3ccc(C)cc3)CC2)cc(OC)c1OC | 7.3 | 48.0 | 0.0 | 0.2 | x | x
CC[C@H](C)[C@@H]1NC(=O)[C@H]2CN(C(=O)Oc3ccc(F)cc3)CCN2C1=O | 3.1 | -6.7 | 0.0 | 1.2 | x | x
C#CC(C)(C)OC(=O)C1CC(C)=CCC1C(=O)n1nnc2ccccc21 (centres undefined) | -6.1 | -1.3 | 0.0 | 1.3 | x | x
N#Cc1cc([N+](=O)[O-])ccc1NC(=O)COC(=O)CC1CCCC1 | 1.4 | -0.7 | -0.1 | 5.0* | -0.6 | -5.3
CC(C)N(CCNC(=O)c1cccc(-c2ccc3c(ccn3C)c2)n1)C(C)C | 9.2 | -8.7 | 2.2* | 12.0* | 1.3 | 4.1
COC(=O)c1cc2sc(C)cc2n1Cc1cc(=O)n2ccccc2n1 | -1.3 | -2.5 | 0.0 | 9.1* | -0.2 | 2.3
CC(=O)NCC(=O)NCC1Cc2cc(-c3cnccn3)cc(Cl)c2O1 (centres undefined) | -12.6 | -3.9 | 0.0 | 4.9* | -0.7 | -2.0
c1ccc(COc2ccc(OCCN3CCCC3)cc2)cc1 | -20.8 | 6.4 | -0.1 | -0.1 | x | x
COc1ccccc1CNS(=O)(=O)c1ccc(F)c(C(=O)Nc2ccc(F)cc2)c1 | 2.4 | 17.5 | 0.5 | 5.4* | 0.5 | -8.5
CCOC(=O)c1c(NC(=O)C(C)Sc2nnc(CNC(=O)c3cccs3)n2-c2cccc(Cl)c2)sc2c1CCC2 (centres undefined) | 9.6 | -3.9 | 0.1 | -1.3 | x | x
O=[N+]([O-])c1c(N2CCCCC2)c([N+](=O)[O-])c2nsnc2c1N1CCCCC1 | 2.6 | 12.9 | -0.1 | 5.6* | -1.4 | -10.4
Cn1nccc1Nc1nc(C(=O)Nc2ccccc2)cs1 | -14.4 | 9.3 | -0.1 | 5.6* | 0.0 | -7.3
Cc1nc(C)c(C(=O)Nc2ccc(C(N)=O)cc2)o1 | -10.2 | 1.9 | 0.0 | -0.4 | x | x
SMILES | TEAD-YAP block | MITF primary | FBW7 activator | GPR151 activ | GPR151 confirm | GPR119 counter
CC1CN(CCC(=O)NCC2CCOCC2)Cc2cc(Cl)ccc2O1 (centres undefined) | -0.8 | 3.6 | -0.1 | 1.0 | x | x
CCn1c(SCC(=O)Nc2ccc(C(=O)OC)cc2)nc2cccnc21 | 3.8 | 12.4 | 0.0 | 5.5* | 0.0 | -5.8
COc1cc(NC(=O)c2cccc(-n3cc(NS(=O)(=O)c4cccc5ccccc45)cn3)c2)cc(OC)c1OC | -9.2 | -8.2 | -0.1 | -0.2 | x | x
Cc1cccc(OCCNC(=O)C2CC(=O)N(c3ccc(F)cc3)C2)c1 (centres undefined) | 5.1 | 1.0 | 0.0 | 1.3 | x | x
CC(C)Oc1ccc(C(=O)N2N=C(C(F)F)CC2(O)C(F)F)cc1 (centres undefined) | 1.9 | -3.5 | 0.1 | 0.3 | x | x
COc1cccc(/C(C)=N/NS(=O)(=O)c2ccc(Cl)cc2)c1 | -2.0 | -23.3 | -0.1 | 5.3* | 1.0 | 18.4
FC(F)(F)Oc1cccc(-c2cc(NCc3cccc(C(F)(F)F)c3)ncn2)c1 | 9.1 | -6.4 | 0.0 | 0.6 | x | x
